Reference: the supplement of paper PMC6555819

How the values were obtained:
Assay in all cases: PBM binding z-score (relative to random genomic background probes); higher = stronger binding; sequences stand for … in GC…GCGATTGACAGCGTAGAATGAAGG
[1] = test system: RARb homodimer (NR concentration 270 nM)
How it was run: (§1)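 Regression normalization was applied to scanned fluorescence from custom Agilent 4×180K protein-binding microarrays. Before scanning, arrays were incubated 1 h with ligand-free nuclear receptor dimers, and binding was detected with antibodies against each partner (one per run). Binding z-scores use the random background probes as reference.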

[2] = test system: RARg:RXRa (NR concentration 270 nM, RXRa partner concentration 90 nM)
How it was run: as §1

[3] = test system: RARg homodimer (NR concentration 270 nM)
How it was run: as §1

[4] = test system: RXRa DBDmut IVT, anti-RXR (DBD mutation: RXRa K156A/R161A, NR concentration 90 nM)
How it was run: as §1

[5] = test system: RXRa homodimer (NR concentration 180 nM)
How it was run: as §1

[6] = test system: THRa:RXRa (NR concentration 90 nM, RXRa partner concentration 90 nM)
How it was run: as §1

[7] = test system: THRa homodimer (NR concentration 90 nM)
How it was run: as §1

[8] = test system: VDR homodimer (NR concentration 270 nM)
How it was run: as §1

Row | Sequence | PBM binding z-score [1] | PBM binding z-score [2] | PBM binding z-score [3] | PBM binding z-score [4] | PBM binding z-score [5] | PBM binding z-score [6] | PBM binding z-score [7] | PBM binding z-score [8]
1 | CGTCAAACTTCAAGGTAACGTAACAGAAAGCAGC | 0.274 | 0.163 | 0.537 | 0.306 | 0.376 | 1.73 | 1.11 | -0.0172
2 | ATCTCTAGGTAGCCAAGTTCAGTGAATGCCGAAC | 0.866 | 0.375 | 0.381 | 0.591 | 0.0776 | 0.48 | 0.337 | 2.15
3 | AGAATGAGGTTAGTAAGATCAGGGAATTGCGGTC | 0.918 | 0.607 | 0.689 | 0.175 | 0.741 | 1.33 | 0.245 | 0.435
4 | TCTCGGAAGACACGAAAGGTCAGAGCTCGACATC | 4.18 | 4.01 | 4.27 | 1.06 | 4.27 | 2.58 | 0.266 | 0.21
5 | GCTTGTAGATCACGGTTAAGAAAGACTAAGCTAA | -0.369 | -0.304 | -0.36 | 0.053 | -0.526 | -0.523 | -1.01 | -0.582
6 | ATCTCTAGGTAACGATAGTTCAGTGAATGCAAAT | 0.983 | 0.601 | 0.702 | -0.137 | 0.128 | 0.928 | 0.354 | 0.517
7 | GCTGCTAGGTCACGTTGGTCAGCTAACGGGTACG | 3.68 | 4.37 | 5.6 | 1.5 | 3.09 | 3.38 | 1.79 | 0.836
8 | CAACCTAGGTCAGGGCCAGTATAGGAGGAACGTT | 2.7 | 3.49 | 4.18 | 0.0707 | 2.07 | 2.12 | 0.435 | -0.128
9 | ATATGTAGGTTACATCCGGGTCATACAGGCTATG | 2.77 | 3.85 | 2.26 | 0.757 | 3.05 | 4.01 | 2.3 | 2.26
10 | CATACAGGGTCAGCTAGGCAAGAGTAGGGACGGC | 2.9 | 4.17 | 4.1 | 1.22 | 4.03 | 2.94 | 1 | 0.693
11 | CAAACTAGGTAACAGAGGTCAAAGTCCGTGCGTA | 4.45 | 5.28 | 4.28 | 2.34 | 6.18 | 4.1 | 1.95 | 4.49
12 | GCTCGAAGGACAAGGTCAGAGCTTTGTCCGTAGA | 3.06 | 3.15 | 3.49 | 0.0106 | 2.51 | 2.65 | 0.93 | 0.387
13 | ACAGACAGGTGAGTGAAGGTAACGCAGCTGGACG | 0.215 | 0.259 | 0.522 | -0.546 | 0.362 | 1.83 | -0.423 | -0.319
14 | GCTTACGGGTCAAAGGTTCTAGCATGAATAGAAT | 2.69 | 5.33 | 4.79 | 2.09 | 7.13 | 2.7 | -0.332 | 1.55
15 | AGAATGAGGTTATACGTAGATCAGGAAAGAAAGT | 0.817 | 1.68 | 1.3 | 1.77 | 2.25 | 2.15 | 0.219 | 0.894
16 | GATGCAGGGTCAGCTAGAGGCCAGAGTATGGAAA | 3.34 | 6.65 | 5.08 | 1.24 | 4.39 | 2.95 | 0.228 | 0.522
17 | TAGCCTAGGTCAGATCGGGCTAGTATACGCTATA | 1.59 | 2.48 | 3.26 | -0.66 | 1.34 | 3.37 | -0.538 | -0.698
18 | AGTCAAAGTTCGCTAGGTAACGTAAGATTCAGCT | 0.79 | 1.41 | 1.49 | 1.92 | 0.868 | 0.668 | -0.0669 | 0.872
19 | GGGACTGGGGCAAAGCAGGTTACCATAAGGTTGG | 1.75 | 0.941 | 0.994 | -1.03 | 0.55 | 3.3 | 1.32 | 0.624
20 | ATCTCTAGGTAACAAGTTCATTGAAAGAGAGGAC | 2.29 | 2.04 | 1.72 | 2.49 | 1.8 | 2.14 | 1.24 | 5.08
21 | CAAACTAGGTCTCAGAGGTCAAAGTCCGTGCGTA | 4.68 | 5.13 | 4.6 | 1.65 | 6.01 | 3.63 | 1.7 | 4.57
22 | AGAATGAGCTTAAGATCAGGGAAACAGAATACAT | -0.611 | -0.159 | 0.233 | -0.641 | -0.0967 | -0.123 | -0.875 | -0.392
23 | CTTACAGGGTCAGCTAGGCCAGAGTAGGGACGGC | 3.2 | 4.47 | 4.97 | 1.83 | 4.42 | 2.97 | 0.729 | 0.875
24 | CGTTACGGGTCAAGGTTATAGCACGGGTGGTACG | 3.67 | 4.89 | 4.88 | 0.953 | 5.7 | 3.24 | 0.918 | 1.42
25 | ATATGTAGATTAGCTGGGGTCATTCAGACTAGGC | 3.49 | 3.43 | 2.17 | 1.87 | 4.94 | 4.26 | 3.01 | 4.47
26 | ATCTCTAGGTAACCAAATTCAGTGAATGCCGAAC | 0.339 | 0.22 | 0.428 | 0.324 | 0.301 | 0.659 | 0.778 | 0.572
27 | CCTATTAGTTGACCATACGGGCAACCGAAGCTCG | 1.12 | 0.753 | 0.421 | 0.337 | 0.116 | 0.0977 | 0.187 | 0.509
28 | CCTTACGGGTCACTCCAAGTTATAGCATCGGAGT | 2.81 | 4.31 | 4.69 | 1.81 | 4.11 | 2.51 | 0.165 | 1.05
